In ChEMBL document CHEMBL3988442, “University of Dundee, Small-Polar-MMV Screening Library” (2021):
The whole screen tested about 48,000 compounds, of which about 13,000 (27%) showed an effect of 50% or more. Some of the results follow.

Tested on: Wolbachia pipientis
Test: Anti-Wolbachia Cell-Based Screen
Type: functional
Parameters: scale not given: in the data most compounds retested in dose-response had high values
Details: 5 µM

Structure (SMILES) | Percent Effect [%]
COCCO[C@H]1CCN(C(=O)c2cnccn2)[C@H]1Cc1ccncc1 | -26.79
CC(C)n1cc(CN2CCCN(C(=O)c3cccn3C)CC2)cn1 | 7.673
CC1CN(C(=O)NCCNc2cnccn2)CCO1 (stereo not given) | 93.32
COC(=O)CCN(C)C(=O)c1ccc(-c2cscn2)cc1 | -8.458
Cc1ccccc1OCC(=O)N1CCOC2(CNCCOC2)C1 (stereo not given) | -22.9
Cl.O[C@@H]1CN(Cc2ccc(F)cc2)CC[C@H]1NCc1ccccn1 | 97.86
Cc1cc(NC(=O)CN2CCOC(Cn3nc(C)cc3C)C2)n(C)n1 (stereo not given) | -0.6717
OCC1CCCCN1Cc1nc(Cc2cccc(F)c2)no1 (stereo not given) | -3.414
Cc1ccc(C(=O)O)cc1S(=O)(=O)N(C)c1cccc(C#N)c1 | 8.363
COc1cc2cc(C(=O)O)n(C)c2cc1OC | -4.689
Cc1ccc(CN(C)CC(=O)NC2(C)CCS(=O)(=O)C2)cc1 (stereo not given) | 2.715
O=C(Nc1ccccc1CCO)c1cccc(CN2CC[C@H](O)C2)c1 | -8.564
COCCN1CCN(Cc2ccc(C(C)=O)cc2)[C@H]2CS(=O)(=O)C[C@H]21 | -2.157
Cc1noc(C(C)N(C)CC(=O)NCCc2ccc(Cl)cc2)n1 (stereo not given) | 103.9
CCc1nnc2n1CCN(C(=O)c1cc3ccccc3[nH]1)C2 | 108.3
COc1cc2c(cc1OC)CN(C(=O)Cn1nc(C)cc1C)CC2 | 1.135
CN(c1c(F)cccc1F)S(=O)(=O)c1cc2c(c(C(=O)O)c1)OCCO2 | 7.763
CC(=O)N1CCC2(CC1)C(=O)N(C)c1ccc(F)cc12 | -20.1
CCCNC(=O)Cn1nc(C(C)C)c2cnn(C(C)(C)C)c2c1=O | 13.78
CN(CCOc1ccc(Cl)cc1)Cc1ccc(S(=O)(=O)N(C)C)o1 | 82.71

Structure (SMILES) | Percent Effect [%]
Cc1nnc(CN(C)CC(=O)N2CCCC(C)CC2)n1C (stereo not given) | -6.061
CC(C)=CCn1ncc(N2CCOCC2)cc1=O | 1.937
CCCN1CCN(C(=O)c2cccc3cccnc23)[C@H]2CS(=O)(=O)C[C@H]21 | -6.939
O=C(Cc1cccs1)N1CC(c2nc(-c3cnccn3)no2)C1 | 16.37
Cc1ccc(CNC(=O)N(C)Cc2ccc([S+](C)[O-])cc2)s1 (stereo not given) | -1.725
Cc1cnc(-c2nc(O)c3c(n2)CN(C(=O)C2CCCC2)CC3)cn1 | 133.6
COc1cccc(-c2ccc(CNC(=O)c3ccc(=O)n(C)c3)cc2)c1 | 0.1145
Cc1cccc(S(=O)(=O)N2C[C@H]3C[C@H](C(=O)N(C)C)[C@@H](C2)O3)c1 | -13.43
Cc1c(C(C)NC2CCN(C(C)C)CC2)cnn1-c1ccc(F)cc1F (stereo not given) | -0.2198
O=C(c1ccc(F)cc1Cl)N1CCn2c(nnc2C(F)(F)F)C1 | -1.794
Cc1cnc(N2CCCC3(COCCN(c4ccc(C)nn4)C3)C2)nc1 (stereo not given) | 111.1
COc1ccccc1C(=O)N1CC(=O)N(Cc2ccco2)CC(O)C1 (stereo not given) | 85.9
O=C(NCCc1csc(-c2cnccn2)n1)c1cnn[nH]1 | -5.851
CCC(Nc1ncnc2sc(C(=O)O)c(C)c12)c1ccnn1C (stereo not given) | -0.5167
Cc1cc(C)n(CC2CCCN2C(=O)c2ccc3c(c2)nnn3C)n1 (stereo not given) | -2.526
Cc1ccc2oc(CNC(C)c3nnc4n3CCCC4)cc2c1 (stereo not given) | -13.95
O=C1CC(c2ccc(C(=O)O)cc2)c2ncn(-c3cccc(Cl)c3)c2N1 (stereo not given) | -0.6524
CC1CCCCN1c1nc2c(c(=O)[nH]1)CCN(Cc1cccnc1)C2 (stereo not given) | -7.907
CCN(CC)S(=O)(=O)N1CCCC(c2nccn2Cc2ccncc2)C1 (stereo not given) | 6.265
Cc1cc(C(=O)N2CCc3nnc(N)cc3C2)c(C)n1C1CC1 | 6.232

Structure (SMILES) | Percent Effect [%]
COCCN1CCC(CNC(=O)c2cc(Cl)c[nH]2)CC1 | 92.15
O=C(C[C@@H]1COC[C@H]2CN(Cc3ccncc3)C[C@@H]12)N1CCOCC1.O=C(O)C(F)(F)F.O=C(O)C(F)(F)F | 3.799
CCCn1cc(C(=O)NC(CC(=O)O)c2ccccc2F)c(C)n1 (stereo not given) | -6.071
CCN1CCCc2cc(CN3CCc4nc(C)[nH]c(=O)c4C3)ccc21 | 122.7
Cc1ncsc1CN1CCOC(C)(C(N)=O)C1 (stereo not given) | 122.3
CC(C)=CCN1CCN(Cc2nccn2C)[C@H]2CS(=O)(=O)C[C@H]21 | 99.3
Cc1ccc(CN(C)C(=O)c2n[nH]c(N)c2-c2ccccc2)o1 | 90.65
CN(C)Cc1ccnc(C2CN(Cc3nccs3)CCO2)n1 (stereo not given) | 100.5
CCCn1cnnc1-c1nc2c([nH]1)CC(c1ccc(Cl)cc1)CNC2=O (stereo not given) | 14.47
Cc1ncc(CN(C)CC(O)c2cccc(C(F)(F)F)c2)s1 (stereo not given) | 2.292
COC(=O)c1ccc(NC(=O)CNCc2ccco2)cc1 | -10.44
Cc1cc(Br)oc1C(=O)N1CCCN(CC(N)=O)CC1 | -7.615
O=C(CC1CCCC1)NCCn1ccc(-c2ccncc2)n1 | -13.95
CC(=O)N1CCCN(C(=O)NCCc2cc(Cl)cc(Cl)c2)CC1 | 8.517
O=C(c1cc(C2CC2)on1)N1CCCC(n2cncn2)C1 (stereo not given) | 7.01
CN(CCO)C[C@@H]1CN(Cc2ccccc2-c2ccccc2)C[C@@H]1CO | -1.449
CC(C)c1nc(CNC2CCCN(c3cccnn3)C2)no1 (stereo not given) | 9.914
Cc1ccc(C(=O)NCCCn2cccn2)c(=O)[nH]1 | 22.25
Cc1ccc(S(=O)(=O)N2CCN(CCCO)CC2)s1 | 107
Fc1cccc(C2CCCCN2Cc2nc(-c3cnccn3)no2)c1 (stereo not given) | -8.906
